Compounds without any hit were thinned out: in the full panel of roughly 79,000, 15% have a hit. A number with no mark means an inactive call. The source made the active and inactive calls. Rule as the data show it: active = growth inhibition above about 70%; inactive = the rest.
Experiments:
[1] = NCI Yeast Anticancer Drug Screen. Data for the rad50 strain (AID 155);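 also: 0% = growth of vehicle-only cultures of the same strain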; settings: S. cerevisiae rad50 strain growth inhibition; at 50.0 µM; stronger effect = higher value
Procedure, shortened: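 Readout: growth inhibition relative to vehicle-treated cultures. Compound exposure was carried out in a genetically defined yeast strain deficient in DNA damage repair.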

[2] = NCI Yeast Anticancer Drug Screen. Data for the mec2-1 strain (AID 157); settings: S. cerevisiae mec2-1 strain, at 50.0 µM, stronger effect = higher value
Procedure, shortened: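 Mutant yeast (mec2-1) grown with compound; growth inhibition relative to vehicle control reported.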

[3] = NCI Yeast Anticancer Drug Screen. Data for the sgs1 mgt1 strain (AID 161);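 also: 0% = growth of cultures given vehicle only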; settings: S. cerevisiae sgs1 mgt1 strain, at 50.0 µM, stronger effect = higher value
Procedure, shortened: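 This yeast growth screen uses a strain with defined DNA-repair lesions; compound-treated growth is compared with vehicle-treated growth.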

[4] = NCI Yeast Anticancer Drug Screen. Data for the cln2 rad14 strain (AID 165);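 also: 0% = growth equal to vehicle treated cultures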; settings: S. cerevisiae cln2 rad14 strain, at 50.0 µM, stronger effect = higher value
Procedure, shortened: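 Readout is yeast growth inhibition versus vehicle-treated controls, using a strain with cln2 and rad14 alterations exposed to compound.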

[5] = NCI Yeast Anticancer Drug Screen. Data for the bub3 strain (AID 167); settings: S. cerevisiae bub3 mutant strain, at 50.0 µM, stronger effect = higher value
Procedure, shortened: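 Readout: yeast growth inhibition, expressed relative to vehicle-only wells. The test organism is a mutant strain from a panel with lesions in DNA repair or checkpoint genes.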

[6] = NCI Yeast Anticancer Drug Screen. Data for the mlh1 rad18 strain (AID 175); settings: S. cerevisiae mlh1 rad18 strain growth inhibition; at 50.0 µM; stronger effect = higher value
Procedure, shortened: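 Genetically defined yeast (DNA repair-deficient) exposed to compounds; growth inhibition determined relative to vehicle.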

SMILES: CCOC(=O)CNC(=O)C(Cc1ccccc1)NC(=O)CNC(=O)OCc1ccccc1 (centres undefined)
- growth inhibition [1]: 22.4%
- growth inhibition [2]: 8.6%
- growth inhibition [3]: 15.5%
- growth inhibition [4]: 20.4%
- growth inhibition [5]: 0.75%
- growth inhibition [6]: 20.8%

SMILES: CC(=O)N1CC/C(=C\c2ccccc2)C1=O
- growth inhibition [1]: -10.1%
- growth inhibition [2]: -7.25%
- growth inhibition [3]: -12.5%
- growth inhibition [4]: -6.85%
- growth inhibition [5]: 0.25%
- growth inhibition [6]: -3.2%

SMILES: N#CC1CCCC(CBr)C1 (centres undefined)
- growth inhibition [1]: -24.9%
- growth inhibition [2]: -43%
- growth inhibition [3]: -20.5%
- growth inhibition [4]: -23.7%
- growth inhibition [5]: -9.05%
- growth inhibition [6]: -26.7%

SMILES: CN(C(=O)C12C3C4C1C1C2C3C41C#N)C(C)(C)C (centres undefined)
- growth inhibition [1]: 20.6%
- growth inhibition [2]: 6.15%
- growth inhibition [3]: 2.5%
- growth inhibition [4]: 11.2%
- growth inhibition [5]: 20.5%
- growth inhibition [6]: 19.6%

SMILES: CCc1nnc(CC)n1N
- growth inhibition [1]: 46.2%
- growth inhibition [2]: -7.05%
- growth inhibition [3]: 41.8%
- growth inhibition [4]: -10.6%
- growth inhibition [5]: 16.4%
- growth inhibition [6]: 38.2%

SMILES: CN(C)c1ccc(N2C(=S)SC(=Nc3ccccc3)C2=Nc2ccccc2)cc1
- growth inhibition [1]: -6%
- growth inhibition [2]: -13.6%
- growth inhibition [3]: -10.8%
- growth inhibition [4]: 7.05%
- growth inhibition [5]: -1.5%
- growth inhibition [6]: 3.45%

SMILES: CCN1CCC(O)(C(C(=O)O)c2ccccc2)CC1 (centres undefined)
- growth inhibition [1]: 3.45%
- growth inhibition [2]: -27%
- growth inhibition [3]: -35%
- growth inhibition [4]: -28.8%
- growth inhibition [5]: -38.7%
- growth inhibition [6]: 2.4%

SMILES: NCCCC(NC(=O)CCCCCCCCN=C(N)N)C(O)CCCCCCCCN=C(N)N (centres undefined)
- growth inhibition [1]: 20.9%
- growth inhibition [2]: 14.8%
- growth inhibition [3]: 4.55%
- growth inhibition [4]: -6.8%
- growth inhibition [5]: 22.3%
- growth inhibition [6]: 0.75%

SMILES: O=C1c2ccccc2C2(c3ccccc3)C=NNC12c1ccccc1 (centres undefined)
- growth inhibition [1]: 21.5%
- growth inhibition [2]: 6.9%
- growth inhibition [3]: 18.2%
- growth inhibition [4]: 4.4%
- growth inhibition [5]: 55.5%
- growth inhibition [6]: 25.1%

SMILES: COC1=C2CC(C)CC(OC)C(OC(C)=O)C(C)/C=C(\C)C(OC(N)=O)C(OC)/C=C\C=C(/C)C(=O)NC(=CC1=O)C2=O (centres undefined)
- growth inhibition [1]: 90% (active)
- growth inhibition [2]: 91% (active)
- growth inhibition [3]: 92.2% (active)
- growth inhibition [4]: 87.2% (active)
- growth inhibition [5]: 90.7% (active)
- growth inhibition [6]: 89.4% (active)

SMILES: CC1(COC(=O)C2(C)CO2)CO1 (centres undefined)
- growth inhibition [1]: 28.2%
- growth inhibition [2]: 9.95%
- growth inhibition [3]: -6.1%
- growth inhibition [4]: 4.7%
- growth inhibition [5]: -25.2%
- growth inhibition [6]: -78.2%

SMILES: OCCSC1CCCCC1
- growth inhibition [1]: 12.1%
- growth inhibition [2]: 6.35%
- growth inhibition [3]: -1.55%
- growth inhibition [4]: 0.1%
- growth inhibition [5]: -16.1%
- growth inhibition [6]: 1.5%

SMILES: Cc1cc(N(CCC#N)CCC#N)ccc1/C=C(\N=[N+]=[N-])C(=O)NC(=O)COc1ccccc1
- growth inhibition [1]: 16.1%
- growth inhibition [2]: -19.8%
- growth inhibition [3]: 4.7%
- growth inhibition [4]: 11.9%
- growth inhibition [5]: -6.65%
- growth inhibition [6]: -9.05%

SMILES: COC(=O)CCC(=O)Nc1ccccc1C(F)(F)F
- growth inhibition [1]: -8.55%
- growth inhibition [2]: 5.3%
- growth inhibition [3]: 7.65%
- growth inhibition [4]: 3.2%
- growth inhibition [5]: 8.45%
- growth inhibition [6]: 1%

SMILES: COc1ccc(C)cc1NC(=S)NC(=O)C(C)Oc1ccccc1 (centres undefined)
- growth inhibition [1]: 11.8%
- growth inhibition [2]: 46.5%
- growth inhibition [3]: 59.5%
- growth inhibition [4]: -27%
- growth inhibition [5]: 28.6%
- growth inhibition [6]: 32.9%

SMILES: O=c1[nH][nH]c(=O)c(Cl)c1Cl
- growth inhibition [1]: 1.55%
- growth inhibition [2]: 1.6%
- growth inhibition [3]: -17.5%
- growth inhibition [4]: 0.25%
- growth inhibition [5]: -0.85%
- growth inhibition [6]: 13.3%

SMILES: Cc1ccc(-n2cc(-c3ccc(Cl)cc3)c3c(NNC(=S)NCc4ccccc4)ncnc32)cc1
- growth inhibition [1]: 30.9%
- growth inhibition [2]: 35%
- growth inhibition [3]: 52.5%
- growth inhibition [4]: 32.4%
- growth inhibition [5]: 40.7%
- growth inhibition [6]: 11.1%

SMILES: O=c1c2cc(Cl)ccc2on1CN1CCOCC1
- growth inhibition [1]: 3.4%
- growth inhibition [2]: 11.4%
- growth inhibition [3]: 17%
- growth inhibition [4]: -3.9%
- growth inhibition [5]: 5.4%
- growth inhibition [6]: 5.8%

SMILES: Cc1oc2ccccc2c(=O)c1CO
- growth inhibition [1]: -12.6%
- growth inhibition [2]: 13.2%
- growth inhibition [3]: 2%
- growth inhibition [4]: -9.85%
- growth inhibition [5]: -11.1%
- growth inhibition [6]: -12.2%

SMILES: O=C(O)c1cc(Br)ccc1[N+](=O)[O-]
- growth inhibition [1]: -5.8%
- growth inhibition [2]: -25.4%
- growth inhibition [3]: 3.95%
- growth inhibition [4]: 7.05%
- growth inhibition [5]: -1.95%
- growth inhibition [6]: -11%

SMILES: CC(=O)CC(OC(C)=O)C1=CCC2C(CC1C)OC(=O)C2C (centres undefined)
- growth inhibition [1]: 45.8%
- growth inhibition [2]: 9.8%
- growth inhibition [3]: -22.6%
- growth inhibition [4]: -0.65%
- growth inhibition [5]: -36.5%
- growth inhibition [6]: -56.6%

SMILES: CCCCOC(=O)c1ccc(NC(=O)Nc2cc([N+](=O)[O-])ccc2F)cc1
- growth inhibition [1]: 56.4%
- growth inhibition [2]: 54.6%
- growth inhibition [3]: 63%
- growth inhibition [4]: 54.6%
- growth inhibition [5]: 12.3%
- growth inhibition [6]: 71.2% (active)

SMILES: O=C(NNc1ccccc1)C1C2CC3OC(=O)C1C3C2 (centres undefined)
- growth inhibition [1]: 54%
- growth inhibition [2]: 82.1% (active)
- growth inhibition [3]: 77.6% (active)
- growth inhibition [4]: 52.4%
- growth inhibition [5]: 79.8% (active)
- growth inhibition [6]: 68.5%

SMILES: Cc1nc2sccn2c1C(=O)NC(=O)Nc1ccc(Cl)cc1
- growth inhibition [1]: 0.35%
- growth inhibition [2]: -14.8%
- growth inhibition [3]: -2.75%
- growth inhibition [4]: 5.45%
- growth inhibition [5]: -9.8%
- growth inhibition [6]: -16.1%

SMILES: Cn1cc(-c2ccc3c4ccccc4n(C)c3c2)c2ccccc21
- growth inhibition [1]: -17.9%
- growth inhibition [2]: -4.3%
- growth inhibition [3]: -7.5%
- growth inhibition [4]: -2.8%
- growth inhibition [5]: -10.2%
- growth inhibition [6]: 2.15%

SMILES: COc1cccc(N2C(=O)/C(=C/c3ccc(N(CCC#N)CCC#N)cc3)N=C2c2cc([N+](=O)[O-])ccc2Cl)c1
- growth inhibition [1]: 7.9%
- growth inhibition [2]: 27.9%
- growth inhibition [3]: 40.8%
- growth inhibition [4]: 32%
- growth inhibition [5]: 32.1%
- growth inhibition [6]: 28.9%

SMILES: Cc1ccc(C(=O)O)c(=O)[nH]1
- growth inhibition [1]: 3.65%
- growth inhibition [2]: -26.1%
- growth inhibition [3]: 5.3%
- growth inhibition [4]: 2.05%
- growth inhibition [5]: 7.3%
- growth inhibition [6]: -2%

SMILES: O=NN(CCCl)C(=S)NC1CCCCC1
- growth inhibition [1]: 3.25%
- growth inhibition [2]: -0.15%
- growth inhibition [3]: 6.35%
- growth inhibition [4]: 7.2%
- growth inhibition [5]: -3.6%
- growth inhibition [6]: 47.8%

SMILES: O=S(=O)(SSS(=O)(=O)c1ccc(Cl)c(Cl)c1)c1ccc(Cl)c(Cl)c1
- growth inhibition [1]: 7.8%
- growth inhibition [2]: 4.05%
- growth inhibition [3]: 5.85%
- growth inhibition [4]: -3.45%
- growth inhibition [5]: 3.65%
- growth inhibition [6]: 11.7%

SMILES: CCCCCOC(C)(OCCCCC)OCCCCC
- growth inhibition [1]: 7%
- growth inhibition [2]: 13.6%
- growth inhibition [3]: -4.2%
- growth inhibition [4]: 2.8%
- growth inhibition [5]: 9.6%
- growth inhibition [6]: 7.5%

SMILES: CCCCN(CC)NC(=S)Nc1ccccc1
- growth inhibition [1]: -9.25%
- growth inhibition [2]: 9.7%
- growth inhibition [3]: -3.3%
- growth inhibition [4]: -18.4%
- growth inhibition [5]: 17.9%
- growth inhibition [6]: 5.6%

SMILES: CC1(C)CC(=O)C(C=O)C(=O)C1
- growth inhibition [1]: -6.85%
- growth inhibition [2]: -13.7%
- growth inhibition [3]: -38.3%
- growth inhibition [4]: -2.3%
- growth inhibition [5]: 3%
- growth inhibition [6]: -22.9%

SMILES: Cc1cc[c]([Sb]2([c]3ccc(C)cc3)([c]3ccc(C)cc3)[NH]c3cc(C(c4ccccc4)(c4ccccc4)c4ccccc4)cc(C(C)(C)C)c3[O]2)cc1
- growth inhibition [1]: -1.65%
- growth inhibition [2]: 14.3%
- growth inhibition [3]: 5.15%
- growth inhibition [4]: -23.6%
- growth inhibition [5]: -1.25%
- growth inhibition [6]: 11.1%

SMILES: OCCOc1c(Cl)c(C(Cl)(Cl)Cl)nc2ccccc12
- growth inhibition [1]: 84.2% (active)
- growth inhibition [2]: 95.3% (active)
- growth inhibition [3]: 91% (active)
- growth inhibition [4]: 46%
- growth inhibition [5]: 94% (active)
- growth inhibition [6]: 94.3% (active)

SMILES: Cc1c(Cl)cccc1NC(=O)Oc1ccc(Cl)cc1
- growth inhibition [1]: 1.75%
- growth inhibition [2]: -2.75%
- growth inhibition [3]: -5.6%
- growth inhibition [4]: -7.45%
- growth inhibition [5]: -9.7%
- growth inhibition [6]: -4.05%

SMILES: O=C(O)c1ccccc1C(NC(=O)N1C(=O)C=CC1=O)NC(=O)N1C(=O)C=CC1=O
- growth inhibition [1]: 29.2%
- growth inhibition [2]: -5.1%
- growth inhibition [3]: -2.85%
- growth inhibition [4]: 16.4%
- growth inhibition [5]: 4.8%
- growth inhibition [6]: 12.8%

SMILES: NC(CSSCC(N)Cc1ccccc1)Cc1ccccc1 (centres undefined)
- growth inhibition [1]: -4.25%
- growth inhibition [2]: -9.45%
- growth inhibition [3]: -9.2%
- growth inhibition [4]: 14.8%
- growth inhibition [5]: -27.5%
- growth inhibition [6]: 25.9%

SMILES: N#CC(NCc1ccccc1)C(O)c1ccccc1 (centres undefined)
- growth inhibition [1]: 17.8%
- growth inhibition [2]: 11%
- growth inhibition [3]: 2.25%
- growth inhibition [4]: 16.8%
- growth inhibition [5]: 9.25%
- growth inhibition [6]: 11.9%

SMILES: Cn1c(N)c(NC(=O)CC#N)c(=O)n(C)c1=O
- growth inhibition [1]: 20.9%
- growth inhibition [2]: 2.7%
- growth inhibition [3]: 27.3%
- growth inhibition [4]: 21%
- growth inhibition [5]: -9.85%
- growth inhibition [6]: 21.1%

— PubChem BioAssay (NCI)
